# Reference: publication PMC11062922 (Nature Chemical Biology, 2023)
# Where two headings read alike, the source gives them in different places.
# Tests used:
# Set-up in all cases: species or system human, MV4-11 + K-562 + COLO205 + SK-N-BE2 + OVCAR-8
# CSNK1A1 = details: read-out: apparent Kd, compound concentrations: 100 nM and 1000 nM (sheet 'Samples'), n = 1
# CSNK1D = details: read-out: apparent Kd, n = 1
# CSNK1E = details: read-out: apparent Kd, n = 1
# DDR1 = details: read-out: apparent Kd, compound concentrations: 100 nM and 1000 nM (sheet 'Samples'), n = 1
# DDR2 = details: read-out: apparent Kd; compound concentrations: 100 nM and 1000 nM (sheet 'Samples'), CATDS: 3.5910243594836001E-2; n = 1
# GAK = details: read-out: apparent Kd, compound concentrations: 100 nM and 1000 nM (sheet 'Samples'), n = 1
# MAPK10 = details: read-out: apparent Kd, compound concentrations: 100 nM and 1000 nM (sheet 'Samples'), n = 1
# MAPK11 = details: read-out: apparent Kd, compound concentrations: 100 nM and 1000 nM (sheet 'Samples'), n = 1
# MAPK14 = details: read-out: apparent Kd, n = 1
# MAPK8 = details: read-out: apparent Kd, compound concentrations: 100 nM and 1000 nM (sheet 'Samples'), n = 1
# MAPK9 = details: read-out: apparent Kd, compound concentrations: 100 nM and 1000 nM (sheet 'Samples'), n = 1
# MAPKAPK2 = details: read-out: apparent Kd, n = 1
# PIK3CA = details: read-out: apparent Kd; compound concentrations: 100 nM and 1000 nM (sheet 'Samples'), CATDS: 4.2523993136959801E-2; n = 1
# PIK3CD = details: read-out: apparent Kd, compound concentrations: 100 nM and 1000 nM (sheet 'Samples'), n = 1
# PRKD2 = details: read-out: apparent Kd; compound concentrations: 100 nM and 1000 nM (sheet 'Samples'), CATDS: 3.2417406243743098E-2; n = 1
# PRKD3 = details: read-out: apparent Kd; compound concentrations: 100 nM and 1000 nM (sheet 'Samples'), CATDS: 3.0540590804978299E-2; n = 1
# RIPK2 = details: read-out: apparent Kd, compound concentrations: 100 nM and 1000 nM (sheet 'Samples'), n = 1
# TNIK = details: read-out: apparent Kd; compound concentrations: 100 nM and 1000 nM (sheet 'Samples'), CATDS: 3.1361492555590703E-2; n = 1
# NLK = details: read-out: apparent Kd, compound concentrations: 100 nM and 1000 nM (sheet 'Samples'), n = 1
# RIPK3 = details: read-out: apparent Kd; compound concentrations: 100 nM and 1000 nM (sheet 'Samples'), CATDS: 4.8358331607940903E-2; n = 1
# PIP4K2C = details: read-out: apparent Kd; compound concentrations: 100 nM and 1000 nM (sheet 'Samples'), CATDS: 4.0260686940240001E-2; n = 1
# CLK1 = details: read-out: apparent Kd; compound concentrations: 100 nM and 1000 nM (sheet 'Samples'), CATDS: 0.21092266840342; n = 1
# CLK4 = details: read-out: apparent Kd; compound concentrations: 100 nM and 1000 nM (sheet 'Samples'), CATDS: 0.13004922294711499; n = 1
# DYRK1A = details: read-out: apparent Kd; compound concentrations: 100 nM and 1000 nM (sheet 'Samples'), CATDS: 0.12917753556196801; n = 1
# JAK2 = details: read-out: apparent Kd; compound concentrations: 100 nM and 1000 nM (sheet 'Samples'), CATDS: 0.15367863363527601; n = 1
# PTK2 = details: read-out: apparent Kd; compound concentrations: 100 nM and 1000 nM (sheet 'Samples'), CATDS: 0.76143962131213405; n = 1
# RPS6KA1 = details: read-out: apparent Kd; compound concentrations: 100 nM and 1000 nM (sheet 'Samples'), CATDS: 9.5788061874141406E-2; n = 1
# RPS6KA3 = details: read-out: apparent Kd; compound concentrations: 100 nM and 1000 nM (sheet 'Samples'), CATDS: 9.4623993582158103E-2; n = 1
# [1] = compound concentrations:100 nM and 1000 nM (sheet 'Samples')
smiles,measurement,setting,value
CCNc1nccc(-c2c(-c3ccc(F)cc3)ncn2C2CCN(C)CC2)n1 [SB-226605],potency estimated from few doses,CSNK1A1; CATDS: 6.4218500177313606E-2,54.1 nM
same,potency estimated from few doses,"CSNK1D; compound concentrations: 100 nM and 1000 nM (sheet 'Samples'), CATDS: 0.15961937746466701",6.16 nM
same,potency estimated from few doses,"CSNK1E; compound concentrations: 100 nM and 1000 nM (sheet 'Samples'), CATDS: 8.6582359742075399E-2",24.7 nM
same,potency estimated from few doses,DDR1; CATDS: 5.0291994189884899E-2,116 nM
same,potency estimated from few doses,DDR2,495 nM
same,potency estimated from few doses,GAK; CATDS: 5.4860090777902201E-2,87 nM
same,potency estimated from few doses,MAPK10; CATDS: 6.8740436071955194E-2,44.8 nM
same,potency estimated from few doses,MAPK11; CATDS: 3.4840518040238501E-2,589 nM
same,potency estimated from few doses,"MAPK14; compound concentrations: 100 nM and 1000 nM (sheet 'Samples'), CATDS: 0.16984831376033699",5.38 nM
same,potency estimated from few doses,MAPK8; CATDS: 4.6835981276276903E-2,150 nM
same,potency estimated from few doses,MAPK9; CATDS: 9.88487925087526E-2,18 nM
same,potency estimated from few doses,"MAPKAPK2; compound concentrations: 100 nM and 1000 nM (sheet 'Samples'), CATDS: 7.0385751931635404E-2",42 nM
same,potency estimated from few doses,PIK3CA,220 nM
same,potency estimated from few doses,PIK3CD; CATDS: 5.28736711934766E-2,98.1 nM
same,potency estimated from few doses,PRKD2,939 nM
same,potency estimated from few doses,PRKD3,1520 nM
same,potency estimated from few doses,RIPK2; CATDS: 3.5796504024636501E-2,504 nM
same,potency estimated from few doses,TNIK,1210 nM
NC(=O)Cc1ccccc1Oc1nccc(-c2c(-c3ccc(F)cc3)ncn2C2CCNCC2)n1 [SB-264865],potency estimated from few doses,CSNK1D; [1],1300 nM
same,potency estimated from few doses,CSNK1E; [1],2030 nM
same,potency estimated from few doses,MAPK14; [1],418 nM
same,potency estimated from few doses,MAPKAPK2; [1],503 nM
CN1CCC(n2cnc(-c3ccc(F)cc3)c2-c2ccnc(Nc3ccccc3)n2)CC1 [SB-236687],potency estimated from few doses,CSNK1A1; CATDS: 5.98984637657098E-2,341 nM
same,potency estimated from few doses,"CSNK1D; compound concentrations: 100 nM and 1000 nM (sheet 'Samples'), CATDS: 0.13245154437339501",30.3 nM
same,potency estimated from few doses,"CSNK1E; compound concentrations: 100 nM and 1000 nM (sheet 'Samples'), CATDS: 9.7404692081277694E-2",66.2 nM
same,potency estimated from few doses,MAPK10; CATDS: 9.1300875893450595E-2,79 nM
same,potency estimated from few doses,MAPK11; CATDS: 7.8830615244885299E-2,122 nM
same,potency estimated from few doses,"MAPK14; compound concentrations: 100 nM and 1000 nM (sheet 'Samples'), CATDS: 0.23867511815935299",6.98 nM
same,potency estimated from few doses,MAPK8; CATDS: 4.9540433468536101E-2,1080 nM
same,potency estimated from few doses,MAPK9; CATDS: 8.0964581891509499E-2,112 nM
same,potency estimated from few doses,NLK; CATDS: 7.7822094948188494E-2,127 nM
same,potency estimated from few doses,RIPK2; CATDS: 6.8515245953885195E-2,196 nM
same,potency estimated from few doses,RIPK3,1330 nM
CN1CCC(n2cnc(-c3ccc(F)cc3)c2-c2ccnc(NCCO)n2)CC1 [SB-226879],potency estimated from few doses,CSNK1A1; CATDS: 7.9796856628157303E-2,91.2 nM
same,potency estimated from few doses,"CSNK1D; compound concentrations: 100 nM and 1000 nM (sheet 'Samples'), CATDS: 0.29962108595450698",6.97 nM
same,potency estimated from few doses,"CSNK1E; compound concentrations: 100 nM and 1000 nM (sheet 'Samples'), CATDS: 0.149531361707545",21.2 nM
same,potency estimated from few doses,DDR1; CATDS: 4.0127184299889498E-2,2140 nM
same,potency estimated from few doses,GAK; CATDS: 4.3389501889838297E-2,1240 nM
same,potency estimated from few doses,MAPK10; CATDS: 7.1886071403025706E-2,126 nM
same,potency estimated from few doses,MAPK11; CATDS: 4.3828309846065103E-2,1170 nM
same,potency estimated from few doses,"MAPK14; compound concentrations: 100 nM and 1000 nM (sheet 'Samples'), CATDS: 0.120722189423433",32.5 nM
same,potency estimated from few doses,MAPK8; CATDS: 4.3769759721199501E-2,1180 nM
same,potency estimated from few doses,MAPK9; CATDS: 6.64061265651648E-2,166 nM
same,potency estimated from few doses,"MAPKAPK2; compound concentrations: 100 nM and 1000 nM (sheet 'Samples'), CATDS: 0.113562081493031",37.1 nM
same,potency estimated from few doses,NLK; CATDS: 0.178729596227966,15.4 nM
same,potency estimated from few doses,PIK3CD; CATDS: 8.1619991171871006E-2,85.3 nM
same,potency estimated from few doses,PIP4K2C,2090 nM
same,potency estimated from few doses,RIPK2; CATDS: 4.98304008841833E-2,572 nM
CCCNC(=O)c1ccc(Nc2ncc(C(F)(F)F)c(Nc3ccccc3C(C)=O)n2)c(Br)c1 [BI00801818],potency estimated from few doses,CLK1,154 nM
same,potency estimated from few doses,CLK4,524 nM
same,potency estimated from few doses,DYRK1A,534 nM
same,potency estimated from few doses,JAK2,330 nM
same,potency estimated from few doses,PTK2,11.3 nM
same,potency estimated from few doses,RPS6KA1,1590 nM
same,potency estimated from few doses,RPS6KA3,1690 nM
